# Test results: PubChem BioAssay (NCATS)
# Inconclusive results are not listed. Entries that show only a call come without a potency. Activity calls are given as the source filed them. The call rests on the fitted dose curve; in most records, active means well fitted curve in the direction sought with a large enough effect; inconclusive means small, poorly fitted or top-dose-only effect, or another doubt; inactive means no such curve, though single readings can be large; an effect the other way counts as inactive or inconclusive.
# Experiments:
# [1] = biological target: Tyrosyl-DNA phosphodiesterase 1 (Homo sapiens) (UniProt Q9NUW8); experiment: Confirmation Assay for Inhibitors of Tyrosyl-DNA Phosphodiesterase (TDP1) (AID 489007); details: recombinant human TDP1 enzymatic activity, dose-response; further: potency means the concentration at half of the fitted maximal effect; nearly all actives have a fitted effect of over 40% in size
# Chain of Tyrosyl-DNA phosphodiesterase 1 (Homo sapiens) (Q9NUW8 whole entry, looked up): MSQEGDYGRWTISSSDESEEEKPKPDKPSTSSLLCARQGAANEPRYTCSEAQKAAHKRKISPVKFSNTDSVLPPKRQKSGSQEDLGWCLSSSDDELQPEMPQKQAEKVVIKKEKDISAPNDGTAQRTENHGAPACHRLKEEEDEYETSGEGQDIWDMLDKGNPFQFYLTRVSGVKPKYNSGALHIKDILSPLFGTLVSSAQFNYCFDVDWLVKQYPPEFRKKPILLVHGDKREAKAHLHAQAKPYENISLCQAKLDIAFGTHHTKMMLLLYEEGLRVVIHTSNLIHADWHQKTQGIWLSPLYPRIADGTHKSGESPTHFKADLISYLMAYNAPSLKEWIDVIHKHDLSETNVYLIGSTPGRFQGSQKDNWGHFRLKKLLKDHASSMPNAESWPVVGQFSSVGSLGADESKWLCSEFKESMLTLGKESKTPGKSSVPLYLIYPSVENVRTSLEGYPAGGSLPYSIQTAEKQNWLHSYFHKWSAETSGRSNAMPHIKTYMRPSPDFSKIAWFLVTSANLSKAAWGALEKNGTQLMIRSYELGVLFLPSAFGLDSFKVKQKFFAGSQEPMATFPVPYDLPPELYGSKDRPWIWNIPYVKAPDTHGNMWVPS
# Method in brief: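 Recombinant human Tdp1 (1 nM final), expressed in E. coli, preincubated 15 min with compound. Then 15 nM 5'-biotin/3'-phosphotyrosine-FITC DNA substrate added for 5 min at room temperature. AlphaScreen beads (10 ug/ml) added for 10 min; cleavage gives signal loss.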
# [2] = S16 Schwann cell PMP22 intronic element firefly luciferase assay (AID 624032); details: S16 rat Schwann cells, PMP22 element FLuc, 24 h; series mostly up to 57.5 µM; further: nearly all actives have a fitted effect of over 30% in size
# Method in brief: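 Luciferase reporter of PMP22 intronic-element expression in stably transfected S16 rat Schwann cells, read by ONE-Glo luminescence after 24 h compound exposure at 37 C. Activity scaled between DMSO (0%) and positive-control PTC124; concentration-effect curves quality-classified.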
# 7G8 = experiment: qHTS profiling for inhibitors of Plasmodium falciparum proliferation (AID 504749); further: nearly all actives have a fitted effect of over 60% in size; further: potency means the concentration at half of the fitted maximal effect; details: P. falciparum in erythrocytes, SYBR Green DNA, 72 h; series mostly up to 28.7 µM
# Method in brief: (§1)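 Infected RBCs, 0.3% parasitemia/2.5% Hct final; cpd 72 h, 37 C, 5% CO2; lysis buffer with saponin/triton/SYBR Green I, o/n RT dark; FI 485/535; norm. to artemisinin (0.29 uM) and DMSO.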
# DIV17 = experiment: as above; details: P. falciparum in erythrocytes, SYBR Green DNA, 72 h; series mostly up to 28.7 µM
# Method in brief: as §1
# PC26 = experiment: as above; details: P. falciparum in erythrocytes, SYBR Green DNA, 72 h; series mostly up to 28.7 µM
# Method in brief: as §1
# TAB109 = experiment: as above; details: P. falciparum in erythrocytes, SYBR Green DNA, 72 h; series mostly up to 28.7 µM
# Method in brief: as §1
SMILES,Potency [1],Potency [2],Potency (7G8),Potency (DIV17),Potency (PC26),Potency (TAB109)
Nc1nc(/C(=C/CC(=O)O)C(=O)NC2C(=O)N3C(C(=O)O)=CCSC23)cs1 (stereo not drawn),12.6 µM (active),–,–,–,–,–
C=C1Nc2ccccc2C(=O)N1c1ccccc1C,–,inactive,inactive,inactive,inactive,inactive
Cc1cc(C)cc(C(=O)OC2CC3CCC(C2)N3C)c1 (stereo not drawn),–,–,8.91 µM (active),–,–,inactive
Oc1cc(O)c2c(c1)OC(c1cc(O)c(O)c(O)c1)C(O)C2 (stereo not drawn),5.01 µM (active),–,–,–,–,–
CC1(C)[C@@H](C=C(Cl)Cl)[C@@H]1C(=O)OCc1c(F)c(F)cc(F)c1F,–,–,inactive,inactive,inactive,–
CCOC(=O)CCCc1cc[c]([Sb](=[O])([OH])[OH])cc1,0.794 µM (active),–,–,–,–,–
OCC(O)[C@H]1O[C@@H]2O[C@H](C(Cl)(Cl)Cl)O[C@@H]2[C@H]1O (stereo partly drawn),–,inactive,inactive,inactive,inactive,inactive
CN1C2CCC1C(C(=O)O)C(OC(=O)c1ccccc1)C2 (stereo not drawn),–,inactive,inactive,inactive,inactive,inactive
[O]=[Sb]([OH])([OH])[c]1ccccc1,6.31 µM (active),–,–,–,–,–
C=CC[N+]1(C)CCC23c4c5ccc(O)c4O[C@H]2C(=O)CC[C@@]3(O)C1C5 (stereo partly drawn),–,inactive,inactive,inactive,inactive,inactive
[S]=[Sb][S][Sb]=[S],–,inactive,inactive,inactive,–,inactive
C[C@@H]1CC[C@H]2[C@@H](C)C(=O)O[C@@H]3OC4(C)CC[C@@H]1C32OO4 (stereo partly drawn),–,–,0.0016 µM (active),0.0095 µM (active),0.0076 µM (active),0.0045 µM (active)
CCOC(=O)/C=C(C)/C=C/CC(C)CCCC(C)C (stereo not drawn),–,inactive,inactive,inactive,inactive,inactive
O=c1c2ccccc2nc(/C=C/c2cccnc2)n1Cc1ccccc1,14.1 µM (active),–,–,–,–,–
CCCCCc1cc(O)c2c(c1)OC(C)(C)C1CC=C(C)CC21 (stereo not drawn),–,–,0.708 µM (active),1.51 µM (active),1.9 µM (active),3.16 µM (active)
CN(C)c1ccc(/C=C2/C(=O)NC(=O)N(Cc3ccco3)C2=O)cc1,100 µM (active),–,–,–,–,–
CCCCCC(O)C1C(=O)OC(C)C(O)\C=C/C=C\C=C/C=C\C=C(\C)C(O)C(O)C(O)CC(O)CC(O)CC(O)CC(O)CC1O (stereo not drawn),–,inactive,inactive,inactive,inactive,inactive
CC1(C)S[C@@H]2[C@H](N)C(=O)N2C1C(=O)O (stereo partly drawn),–,inactive,inactive,inactive,inactive,inactive
O=C1NC(=S)NC(=O)C1=Cc1ccc2c(c1)CCN2CCCCl,2.51 µM (active),–,–,–,–,–
CCOc1ccc2nc(N=Nc3c(O)[nH]c(=O)[nH]c3=O)sc2c1,100 µM (active),–,–,–,–,–
CC(C)(O/N=C(\C(=O)N[C@@H]1C(=O)N2C(C(=O)[O-])=C(C[n+]3ccccc3)CS[C@@H]12)c1csc(N)n1)C(=O)O,15.8 µM (active),–,–,–,–,–
C[C@]12C=CC(=O)C=C1CC[C@@H]1C2CC[C@]2(C)OC(=O)CCC12 (stereo partly drawn),–,inactive,inactive,inactive,inactive,inactive
O=C1NC(=O)N(c2ccc3c(c2)OCO3)C(=O)/C1=C\c1ccc(-c2ccccc2C(=O)O)o1,3.16 µM (active),–,–,–,–,–
CCCN1CCCC2Cc3nc(N)ncc3CC21 (stereo not drawn),–,inactive,inactive,inactive,inactive,inactive
CCc1nnc(NC(=O)CSc2ccc(-c3ccco3)nn2)s1,15.8 µM (active),–,–,–,–,–
CC1OC(O[C@H]2C[C@@H](O)[C@]3(CO)[C@@H]4C(CC[C@]3(O)C2)[C@@]2(O)CC[C@H](C3=CC(=O)OC3)[C@@]2(C)C[C@H]4O)C(O)C(O)C1O (stereo partly drawn),–,inactive,inactive,inactive,–,inactive
CCOC(=O)C1CCN(/C=C2/C(=O)NC(=O)N(Cc3ccco3)C2=O)CC1,44.7 µM (active),–,–,–,–,–
OC[C@@H](O)[C@H]1O[C@@H]2OC(C(Cl)(Cl)Cl)O[C@H]2[C@H]1O (stereo partly drawn),–,inactive,inactive,inactive,inactive,inactive
NC(Cc1ccc(Oc2cc(I)c(O)c(I)c2)c(I)c1)C(=O)O (stereo not drawn),–,inactive,inactive,inactive,inactive,inactive
